{"source": "PubChem BioAssay (NCATS)", "note": "Records with an inconclusive call do not appear. Unmarked numbers belong to inactive results. Active and inactive are the calls of the source. Calls come from the whole dose curve; as a rule, active = well fitted inhibition curve with a large enough effect; inconclusive = small, poorly fitted or top-dose-only effect; inactive = flat fitted curve, though single readings scatter. % is set by controls: 0 for no effect and ±100 for the full control effect; potency is the fitted concentration of half-maximal effect."}
{"biological_target": "DNA repair nuclease/redox regulator APEX1 (Homo sapiens) (UniProt P27695)", "sequence (P27695 whole entry, looked up)": "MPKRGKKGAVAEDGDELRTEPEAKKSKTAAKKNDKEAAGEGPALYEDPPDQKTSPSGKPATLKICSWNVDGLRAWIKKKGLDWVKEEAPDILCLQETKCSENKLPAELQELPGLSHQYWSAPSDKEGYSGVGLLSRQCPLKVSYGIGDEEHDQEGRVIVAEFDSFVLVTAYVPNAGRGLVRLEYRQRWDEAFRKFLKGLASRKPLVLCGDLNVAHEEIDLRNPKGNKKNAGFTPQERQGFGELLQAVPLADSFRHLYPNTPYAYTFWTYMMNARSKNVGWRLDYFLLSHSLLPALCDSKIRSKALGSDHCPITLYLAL", "experiment": "qHTS Validation Assay for Inhibitors of the Human Apurinic/apyrimidinic Endonuclease 1 (APE1) (AID 1705;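 for activity change, negative = inhibition: TAMRA fluorescence gain over two minutes as APE1 cuts a quenched THF abasic duplex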)", "details": "purified APE1 endonuclease activity, fluorescence, titration; series mostly up to 57.1 µM; activity change, negative = inhibition: at the top concentration", "excerpt": "Assay Provider: David M. Wilson, III, National Institute on Aging, NIH\nScreening Center PI: Austin, C.P.\nScreening Center: NIH Chemical Genomics Center [NCGC]\nThe apurinic/apyrimidinic endonuclease APE1 is the primary mammalian enzyme responsible for the removal of abasic (or AP) sites in DNA and functions centrally in the base excision DNA repair (BER) pathway. […] Thus, targeting APE1 could improve the efficacy of current treatment paradigms by promoting selective sensitization or protection of diseased and normal cells, respectively.\nInhibition of APE1 activity was screened by utilizing double-stranded short substrate containing tetrahydrofuran (THF) abasic site labeled with rhodamine-type fluorophore (TAMRA) at the 5'-end and with non-fluorescent Black Hole Quencher-2 (BHQ-2) at the opposing 3'-end. An increase in the fluorescence intensity due to incision of the abasic site by APE1 was used to measure the enzyme activity.\n1. Substrate: 50 nM final concentration of TAMRA/BHQ-2 substrate dispensed throughout the plate.\n2. Enzyme: […] nM APE1 final concentration in columns 1, 2, 5-48. Column 1 is neutral (100% activity)\n3. Control: Pintool transfer of control inhibitor NSC-13755 to column 2 of all assay plates. Two-fold, 16 pt dilution in duplicate to produce final concentrations in the […] uM - […] nM range.\n3. Buffer columns in columns 3 and 4 were used as negative control (no enzyme).\nThree uL of enzyme were dispensed to 1536-well Greiner black solid bottom plates. Compounds (23 nL) were transferred via Kalypsys pintool. The plates were incubated for 15 min at room temperature, and then 1 uL of substrate solution was added to start the reaction. The plates were immediately transferred into ViewLux High-throughput CCD imager (Perkin-Elmer) in order to measure the reaction progress in kinetic mode (three reads every 60 seconds) using 525 nm excitation and 598 nm emission fluorescence protocol. The fluorescence intensity difference between the third and the first time points was used to compute reaction progress.", "units": {"activity change, negative = inhibition": "%"}}
{"smiles": "O=c1[nH]oc2c1CCNC2", "activity change, negative = inhibition": -6.18}
{"smiles": "CC(C)c1cccc(C(C)C)c1O", "activity change, negative = inhibition": -3.42}
{"smiles": "CC(C)(C)NCC(O)c1ccccc1Cl", "note": "(stereo not drawn)", "activity change, negative = inhibition": -5.4}
{"smiles": "CCCCC/C=C\\C/C=C\\C/C=C\\C/C=C\\CCCC(=O)NCC(=O)O", "Potency": "28.2 µM (active)"}
{"smiles": "O=C(CCCN1CCC2(CC1)C(=O)NCN2c1ccccc1)c1ccc(F)cc1", "activity change, negative = inhibition": -8.74}
{"smiles": "NCCc1ccc(O)cc1", "activity change, negative = inhibition": 4.4}
{"smiles": "CC(C)N(CCC(C(N)=O)(c1ccccc1)c1ccccn1)C(C)C", "note": "(stereo not drawn)", "Potency": "inactive"}
{"smiles": "CC(NC(C)(C)C)C(=O)c1cccc(Cl)c1", "note": "(stereo not drawn)", "activity change, negative = inhibition": 7.3}
{"smiles": "O=P1(N(CCCl)CCCl)NCCCO1", "note": "(stereo not drawn)", "activity change, negative = inhibition": 11.4}
{"smiles": "C[C@]12CCC(=O)C=C1CC[C@@H]1[C@@H]2CC[C@]2(C)C(=O)CC[C@@H]12", "activity change, negative = inhibition": 5.23}
{"smiles": "C=C(C)[C@H]1CN[C@H](C(=O)O)[C@H]1CC(=O)O", "activity change, negative = inhibition": 4.46}
{"smiles": "CCC1(c2ccc(N)cc2)CCC(=O)NC1=O", "note": "(stereo not drawn)", "activity change, negative = inhibition": -4.09}
{"smiles": "O=C(O)CCCc1ccc(N(CCCl)CCCl)cc1", "activity change, negative = inhibition": -5.12}
